# BJeLR viability = BJeLR cell viability loss | BJeLR (HRASV12) viability, CellTiter-Glo ATP luminescence, 48 h | 300,000 compounds, 0.17% hits | AID 1554 | inhibition, % (concentration not given with the values); in the data active = inhibition above about 50%; inconclusive = no clear call, values can overlap the other calls
# PfHsp40 yeast = restores yeast growth despite PfHsp40 toxicity; S. cerevisiae expressing PfHsp40, growth rescue, ATP luminescence; growth rescue, % at 12.5 µM; 340,000 compounds, 0.68% hits; in the data active = growth rescue above about 28%, passing the limit was not always enough; inconclusive = no clear call, values can overlap the other calls;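 note: yeast W303a lacking pdr1 and pdr3 grown in galactose medium; growth measured after three days at 30 °C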
# SARS 3CLpro inh-1 = SARS-CoV 3CLpro protease inhibition. 290,000 compounds, 0.14% hits. recombinant SARS-CoV 3CLpro, quenched FRET peptide cleavage. inhibition, % at 6 µM. AID 1706. P0C6X7; in the data active = inhibition above about 12%
# BH1578 lux ind = induces V. cholerae light production without autoinducers. V. cholerae BH1578 lux reporter, luminescence, 6 h. activation, % at 18.7 µM. 350,000 compounds, 0.16% hits. AID 588436; in the data active = activation mostly above about 9.7%, no sharp cut-off; inconclusive = no clear call, values can overlap the other calls; inactive = mostly below about 3.7%
# MazF activator = increases E. coli MazEF RNase cleavage of RNA. P0AE70. FAM/BHQ RNA-DNA oligo cleavage fluorescence, 5 h. activation, % at 20 µM. 350,000 compounds, 0.32% hits. AID 504720; in the data active = activation above about 50%
# Target sequence (P0AE70 whole entry, looked up): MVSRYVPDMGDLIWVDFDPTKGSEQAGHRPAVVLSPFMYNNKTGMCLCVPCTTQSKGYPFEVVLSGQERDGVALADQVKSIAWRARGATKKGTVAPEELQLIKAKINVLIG
# VHR inh abs = blocks human VHR1 dual specificity phosphatase; recombinant VHR phosphatase, pNPP absorbance; inhibition, % at 13.3 µM; 290,000 compounds, 0.52% hits; in the data active = inhibition above about 50%
# Target sequence (P51452 whole entry, looked up): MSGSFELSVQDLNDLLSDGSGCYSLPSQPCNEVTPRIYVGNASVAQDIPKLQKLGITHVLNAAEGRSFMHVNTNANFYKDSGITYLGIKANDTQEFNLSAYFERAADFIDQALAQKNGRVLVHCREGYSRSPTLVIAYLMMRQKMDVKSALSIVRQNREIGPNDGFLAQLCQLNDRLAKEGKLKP
# SARS 3CLpro inh-2 = confirmation of SARS coronavirus 3C-like protease inhibitors. shares compounds with SARS 3CLpro inh-1. QFRET protease activity assay, 3CLpro. inhibition, % at 6 µM. 380 compounds, 36% hits. AID 1879; in the data active = inhibition above about 13%
# * marks the source's active call; other numbers are inactive results; i = inactive; ? = inconclusive; . = not tested or not shown. This is a sample that favours compounds with a hit; in the whole collection about 1.7% have one here.
SMILES,BJeLR viability,PfHsp40 yeast,SARS 3CLpro inh-1,BH1578 lux ind,MazF activator,VHR inh abs,SARS 3CLpro inh-2
O=C(COC(=O)c1ccc(O)cc1)Nc1ccc2c(c1)OCCO2,.,-1,.,1,-21,.,.
O=C(O)c1cccc(NC(=S)NC(=O)C(c2ccccc2)c2ccccc2)c1,0,1,14*,-1,-20,-9,8
Cc1nn(C)cc1/C=N/NC(=O)c1ccco1,-17,1,-2,i,9,16,.
COc1ccc(NC2CCCN(C(=O)c3oc(C)cc3C)C2)cc1OC (configuration not stated),-5,1,6,-1,5,99,.
COc1ccc(NC(=O)c2ccc3c(=O)n(-c4ccc(OC)cc4OC)c(=S)[nH]c3c2)cc1,.,-2,14*,i,7,18,-4
N#CC(C#N)=C1C(=O)N(CCN2CCOCC2)c2ccccc21,3,0,2,-1,2,-1,.
CC[C@@]12C(=O)N(c3cccc(F)c3)C(=O)N1[C@H](c1ccc(F)cc1)[C@@H]1C(=O)N(C3CCCCC3)C(=O)[C@@H]12,15,2,16*,i,7,24,8
CC1(C)Cc2c(sc3nc(-c4cc5ccccc5o4)n(N)c(=O)c23)CO1,-5,-1,13*,i,9,-5,-5
CCC(OC(=O)c1nsc(Cl)c1Cl)C(=O)NC(C)(C)CC (configuration not stated),-18,-2,4,0,3,12,.
N=c1c(S(=O)(=O)c2ccc(Cl)cc2)cc2c(=O)n3ccccc3nc2n1CCc1ccccc1,15,-1,-5,0,.,43,.
O=C(Cn1nnc(-c2ccccc2NC(=O)c2ccccc2F)n1)NCc1ccco1,2,0,12*,i,-11,8,1
Cc1cc(=O)oc2cc(NC(=O)c3ccccc3OC(F)F)ccc12,0,0,13*,0,4,7,-2
CC(=O)c1ccc(NC(=O)c2ccc(NC(=O)c3ccco3)cc2)cc1,3,-1,2,-2,-126,14,.
O=C(Oc1ccc2ccc(=O)oc2c1)c1cccs1,-2,-2,20*,0,0,2,35*
CC1CCC2C(=O)N(c3cc(Cl)ccc3OC(=O)c3ccco3)C(=O)C2C1 (configuration not stated),-5,0,46*,0,-1,7,60*
O=C(N/N=C/c1ccncc1)c1cccc(S(=O)(=O)Nc2ccc(Cl)cc2)c1,4,2,62*,i,8,94,-1
Cc1c(C(=O)c2ccc(F)cc2F)c2ccccn2c1CCC#N,0,0,-5,1,-80,28,.
Cn1cccc1Cc1nnc(SCC(=O)Nc2ccc3c(c2)OCCO3)n1-c1ccc(F)cc1,-1,1,0,0,4,43,.
Cc1[nH]c(=O)[nH]c(=O)c1C=CC(=O)NC(CO)CS(=O)Cc1ccccc1 (configuration not stated),.,.,.,i,5,.,.
CC(C)c1ccc(N(C(=O)c2csnn2)C(C(=O)NC2CCCC2)c2cccnc2)cc1 (configuration not stated),-12,-1,15*,2,8,35,20*
COc1ccc(OC)c(S(=O)(=O)NC(=O)C2(C)CCN2C(=O)C2(c3ccc(Cl)cc3)CC2)c1 (configuration not stated),.,.,.,0,.,.,.
COc1ccccc1NC(=O)CNC(=O)Cn1cnc2sc(C)c(C)c2c1=O,-10,0,2,0,3,27,.
CCN(c1ccccc1)S(=O)(=O)c1cccc(C(=O)Nc2cccc(C)n2)c1,.,.,.,-1,7,.,.
O=C(CSc1nc2ccccc2c(=O)n1Cc1ccco1)N1CCCCCC1,16,-1,3,i,0,22,.
CC(C)Oc1cc(NC(=O)CSCC(=O)Nc2cccc(C(F)(F)F)c2)c(Cl)cc1Cl,14,6,17*,i,-5,-1,1
CC(=O)NC1C(=O)N(CCN2CCOCC2)c2ccc(F)cc21 (configuration not stated),5,-1,12*,2,7,16,45*

# Compound activity from PubChem.
